Laboratory results as given in the supplement of paper PMC3334620.
In all, about 33,000 sequences were measured (“E-score (-0.5 to 0.5)”: median about -0.017, highest 2% from about 0.3 on). The list comes from a sample in which the highest values are over-represented; it also holds similar and randomly drawn sequences.

Target: T1, Sut1 (UniProt P53032)
T1 sequence: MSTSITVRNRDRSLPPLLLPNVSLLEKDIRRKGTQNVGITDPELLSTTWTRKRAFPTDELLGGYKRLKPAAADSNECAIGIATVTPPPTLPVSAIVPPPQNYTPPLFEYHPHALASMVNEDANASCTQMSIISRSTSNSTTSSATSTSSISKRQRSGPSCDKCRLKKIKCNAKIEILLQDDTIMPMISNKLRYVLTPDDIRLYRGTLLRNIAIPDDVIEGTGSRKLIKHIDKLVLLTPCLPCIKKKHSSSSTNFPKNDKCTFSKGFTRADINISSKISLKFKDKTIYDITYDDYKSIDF
Assay: PBM E-score (8-mer binding enrichment) (E-score (-0.5 to 0.5)); higher = stronger / more preferred TF binding
Conditions: protein concentration: 200 nM; construct: GST-full length
How it was run: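 The E-score, a modified Wilcoxon-Mann-Whitney statistic, was computed by the Universal PBM Analysis Suite for every ungapped eight-base word pooled with its reverse complement. Scans behind it were normalised with masliner after bound GST-tagged yeast transcription factors were detected with fluorescent anti-GST. The proteins, at about 100-200 nM, had been applied to universal all-10-mer Agilent arrays made double-stranded by primer extension.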

Going from CTTTCGTA to ATTTCGAC, the “PBM E-score” value falls from 0.0877 to 0.0327.

Going from ATTTCAAA to GAGTGGTA, the “PBM E-score” value falls from 0.219 to -0.0154.

First: CTGCGAGC
Second: GCGCCCGA
The “PBM E-score” value of the first is higher: -0.126 for the first, -0.17 for the second.

Compared with AGGATCGG, AACAGTCA is lower in “PBM E-score” value: -0.00265 for the first, -0.138 for the second.

First: CATCTAAA
Second: ATGCCATC
The “PBM E-score” value of the first is lower: 0.0229 for the first, 0.0993 for the second.

Compared with GCCTTAAA, AGGATGCG is lower in “PBM E-score” value: 0.0657 for the first, -0.116 for the second.

Compared with ATCCTAAG, AAGCCAGG is lower in “PBM E-score” value: -0.175 for the first, -0.253 for the second.

First: CACAAAGG
Second: GGGGCCAC
The “PBM E-score” value of the first is higher: -0.0165 for the first, -0.304 for the second.

Going from GTTTCGTA to GTTTCGAA, the “PBM E-score” value rises from 0.0481 to 0.0889.

First: GTTTCGGA
Second: CCTGTTTC
The “PBM E-score” value of the first is higher: 0.334 for the first, -0.0625 for the second.

First: ACAATCGG
Second: GCCCAAAA
The “PBM E-score” value of the first is higher: 0.259 for the first, -0.0622 for the second.

Going from TATTCCGA to CATTCCGA, the “PBM E-score” value falls from 0.321 to 0.25.

First: AATTCCCA
Second: GATTCCGC
The “PBM E-score” value of the first is lower: 0.0113 for the first, 0.0522 for the second.

First: AATTCCAA
Second: GATTCCGA
The “PBM E-score” value of the first is lower: 0.21 for the first, 0.337 for the second.

Going from TATTCCCA to AATTCCGA, the “PBM E-score” value rises from 0.139 to 0.371.

Going from GATTCCCA to ATTCTACC, the “PBM E-score” value rises from -0.188 to 0.0903.

First: AAAAGATG
Second: ACGGTCTA
The “PBM E-score” value of the first is higher: 0.0556 for the first, -0.0922 for the second.

First: GATGGAGA
Second: ACAGCATG
The “PBM E-score” value of the first is higher: 0.0416 for the first, -0.124 for the second.

First: CCGATTGC
Second: GCAGCAGA
The “PBM E-score” value of the first is higher: 0.109 for the first, -0.175 for the second.

First: CCTTCAGA
Second: GAACTGTC
The “PBM E-score” value of the first is lower: -0.0889 for the first, 0.00324 for the second.

Going from ATTCCCTC to TCCCTAGA, the “PBM E-score” value rises from -0.233 to -0.00999.

Going from ACTATAAA to GCTATAAA, the “PBM E-score” value falls from 0.321 to 0.194.

First: AGTATATC
Second: ACTAAAAG
The “PBM E-score” value of the first is lower: 0.12 for the first, 0.214 for the second.

Compared with ACTAAAAC, GTTATAAA is higher in “PBM E-score” value: 0.159 for the first, 0.303 for the second.

Going from AGTATATG to GTTATAAC, the “PBM E-score” value falls from 0.00722 to -0.0927.

First: CCTATAAA
Second: AGTATATA
The “PBM E-score” value of the first is lower: -0.0583 for the first, 0.395 for the second.

Compared with ACTAAAAA, CTTATAAA is lower in “PBM E-score” value: 0.353 for the first, 0.181 for the second.

First: ACTCAATG
Second: GATTTGAA
The “PBM E-score” value of the first is lower: 0.104 for the first, 0.142 for the second.

Compared with TAATCGTA, CAACGGTC is lower in “PBM E-score” value: 0.0634 for the first, -0.0872 for the second.

Going from GGAGGTGA to AGGTCTAT, the “PBM E-score” value falls from 0.0437 to -0.0267.

First: GCTCGATA
Second: GGTGTAGA
The “PBM E-score” value of the first is higher: -0.105 for the first, -0.149 for the second.

Going from AGTATAAA to TGTATAAA, the “PBM E-score” value falls from 0.302 to 0.157.

Compared with CCTTAAAA, AGTATAAC is higher in “PBM E-score” value: 0.0539 for the first, 0.185 for the second.

Compared with ACTTAAAA, ACTTAAAC is lower in “PBM E-score” value: 0.307 for the first, 0.241 for the second.

Going from ACACTTCA to AGATGGCA, the “PBM E-score” value falls from 0.0715 to 0.0507.

Compared with CATAGCCC, TCGGAAAA is higher in “PBM E-score” value: -0.196 for the first, 0.372 for the second.

Compared with CCGGAAAC, CCGGAAAG is higher in “PBM E-score” value: 0.245 for the first, 0.276 for the second.

First: ACGGAAAA
Second: ACGGAAAC
The “PBM E-score” value of the first is higher: 0.243 for the first, 0.0512 for the second.

Going from CCGGAAAA to GCGGAAAA, the “PBM E-score” value falls from 0.37 to 0.174.

Compared with ACGGAAAG, ACGGAAAT is higher in “PBM E-score” value: 0.25 for the first, 0.344 for the second.

First: TAGGTACA
Second: GTGAACCA
The “PBM E-score” value of the first is lower: -0.0499 for the first, 0.00963 for the second.

Compared with ACGGTGCC, TCATTCCA is higher in “PBM E-score” value: -0.0952 for the first, 0.0304 for the second.

Compared with ACGGTCGA, CATTCTGA is higher in “PBM E-score” value: -0.135 for the first, 0.00217 for the second.

Compared with ACCGGACA, GCCGGACC is lower in “PBM E-score” value: 0.234 for the first, 0.198 for the second.

Compared with CACGGACA, CCCGGACA is higher in “PBM E-score” value: 0.153 for the first, 0.354 for the second.

Compared with CCCGGACG, TCCGGACA is higher in “PBM E-score” value: -0.12 for the first, 0.415 for the second.

Going from CCCGGACC to GCCGGACA, the “PBM E-score” value falls from 0.339 to 0.273.

First: CCCGGATC
Second: GTCCACTA
The “PBM E-score” value of the first is higher: 0.213 for the first, -0.0452 for the second.

Going from GATACTAA to ATGTGGGG, the “PBM E-score” value falls from 0.141 to -0.203.

First: CCAAAAGG
Second: CGGAGTGA
The “PBM E-score” value of the first is lower: -0.0868 for the first, 0.451 for the second.

Going from CGGAGTGC to AGGAGTGA, the “PBM E-score” value falls from 0.468 to -0.0299.

First: AGGAGTGC
Second: GGGAGTGA
The “PBM E-score” value of the first is lower: -0.143 for the first, -0.0284 for the second.

Going from CTGAGTGC to CAGATACC, the “PBM E-score” value rises from -0.199 to -0.149.

First: AGGGGCCG
Second: GCGCGTCA
The “PBM E-score” value of the first is lower: -0.272 for the first, -0.00075 for the second.

Going from GACCCGGA to ACCCCGGT, the “PBM E-score” value falls from 0.204 to 0.191.

First: CCCCCGGA
Second: ACCCCGGA
The “PBM E-score” value of the first is lower: 0.0624 for the first, 0.426 for the second.

First: TCCCCGAA
Second: TCCCCGGA
The “PBM E-score” value of the first is lower: 0.228 for the first, 0.364 for the second.

Compared with AACCCGGA, CCCCCGGG is lower in “PBM E-score” value: 0.333 for the first, -0.174 for the second.

Going from CACCCGGA to ACCCCGGG, the “PBM E-score” value rises from 0.251 to 0.347.

Compared with ACCCCGGC, TCCCCCGA is lower in “PBM E-score” value: 0.183 for the first, -0.141 for the second.

Compared with CTCTGTGA, AGCGTCCC is lower in “PBM E-score” value: -0.105 for the first, -0.168 for the second.

Going from TCACCCCA to GAATTTAC, the “PBM E-score” value rises from -0.0213 to 0.0497.

Going from TGCGCAAA to AAGAGACC, the “PBM E-score” value falls from 0.0678 to -0.0189.

Going from ATGCAGCC to AGCAAATG, the “PBM E-score” value rises from -0.0379 to -0.0134.

Going from CCTTCGAC to TGCCTAAA, the “PBM E-score” value rises from -0.232 to -0.00993.

Going from GGACATCC to GGACATCA, the “PBM E-score” value rises from 0.0309 to 0.3.

First: CGACATCA
Second: AGCTCAAG
The “PBM E-score” value of the first is higher: 0.143 for the first, -0.092 for the second.

Going from CGTGCAGA to AGAGCGGA, the “PBM E-score” value rises from -0.148 to 0.318.

First: AGAGCGGC
Second: AGAGCGGG
The “PBM E-score” value of the first is lower: -0.125 for the first, -0.0998 for the second.

First: CGGAGCTC
Second: CGGAGCTA
The “PBM E-score” value of the first is higher: 0.414 for the first, 0.385 for the second.

Compared with CGGAGCCC, CTGAGCTC is lower in “PBM E-score” value: 0.183 for the first, 0.119 for the second.

Compared with AGGAGCTC, CGGAGCCG is higher in “PBM E-score” value: -0.18 for the first, 0.338 for the second.

First: AGGAGCTA
Second: GGGAGCTA
The “PBM E-score” value of the first is higher: -0.155 for the first, -0.176 for the second.

Going from AGGAGCCG to AAGCATTC, the “PBM E-score” value rises from -0.281 to 0.0319.

Compared with GCTCCCCC, GCATCAAA is higher in “PBM E-score” value: -0.444 for the first, 0.14 for the second.

Compared with CCAAGGAG, ACTTGGTC is higher in “PBM E-score” value: -0.0556 for the first, 0.183 for the second.

Compared with AGCATACA, GCACAGTA is lower in “PBM E-score” value: 0.187 for the first, -0.0754 for the second.

First: GGTCCGGA
Second: AGTCCGGG
The “PBM E-score” value of the first is lower: 0.402 for the first, 0.485 for the second.

Going from CGTCCGGC to AGGCCGGA, the “PBM E-score” value rises from -0.0125 to 0.279.

Compared with AGTCCGGC, AGTCCGGA is higher in “PBM E-score” value: 0.467 for the first, 0.487 for the second.

Compared with AGTCCTGC, AATCCGGG is higher in “PBM E-score” value: -0.19 for the first, 0.103 for the second.

Compared with AGTCCAGA, CGTCCGGA is higher in “PBM E-score” value: 0.0785 for the first, 0.27 for the second.

First: AGTCCCGG
Second: GGTCCCGA
The “PBM E-score” value of the first is higher: 0.1 for the first, 0.093 for the second.

Going from AAGTCTAC to GTAGGCAC, the “PBM E-score” value falls from 0.004 to -0.102.

First: GTTCCAGA
Second: ATGAATAA
The “PBM E-score” value of the first is lower: -0.0427 for the first, 0.146 for the second.

First: AGACGGCT
Second: AGGCTGTG
The “PBM E-score” value of the first is lower: -0.121 for the first, -0.0562 for the second.
